# Test results taken from PubChem BioAssay (NCATS).
# Results filed as inconclusive are left out. The source made the active and inactive calls. Unless noted, calls come from the whole dose curve; as a rule, active = well fitted curve in the direction sought with a large enough effect; inconclusive = small, poorly fitted or top-dose-only effect, or another doubt; inactive = no such curve, though single readings can be large; an effect the other way counts as inactive or inconclusive.
# Key:
# [1] = target: Cytochrome P450 1A2 (Homo sapiens) (UniProt P05177); assay: p450-cyp1a2 (AID 410; calls by dose curve; note: potency is the fitted concentration of half-maximal effect)
# Procedure, shortened: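 Luminescent readout of luciferin formed from Luciferin-ME by human CYP1A2; data normalized against complete inhibition by 57 uM furafylline. Enzyme 20nM, substrate 100uM at Km, 100mM KPO4 buffer, 60 min reaction at room temperature.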
# [2] = target: Glucocorticoid receptor (Homo sapiens) (UniProt P04150); assay: GR-GFP Redistribution (AID 450;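 active = compounds whose dose series gives a full or clear partial fitted curve of increased nuclear translocation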; note: potency is the fitted concentration of half-maximal effect)
# [3] = target: Glucocorticoid receptor (Homo sapiens) (UniProt P04150); assay: GR-EFC Redistribution (AID 451; calls by dose curve; note: potency is the fitted concentration of half-maximal effect); details: CHO-K1 GR-EFC translocation, beta-gal luminescence, 2 h
# Procedure, shortened: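 CHO-K1 cells stably expressing nuclear-localized β-gal enzyme acceptor and GR fused C-terminally to the enzyme donor fragment; ligand-driven nuclear translocation restores β-gal by complementation. Compounds titrated up to 46 uM final, 2 h at 37 °C; luminescence read.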
# [4] = target: Mitogen-activated protein kinase 10 (Mus musculus) (UniProt Q61831); assay: JNK3 AlphaScreen Assay (AID 530; active = well fitted curve in either direction with a large enough effect, not every such curve was filed as active;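 note: kinase came from lysate of stimulated human HepG2 cells; signal reports phosphorylation of biotinylated GST-cJun 1-79 at Ser73 with 10 µM ATP; series mostly up to about 57 µM; % is set by controls: 0 for no effect and ±100 for the full control effect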)
# Procedure, shortened: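 Inhibitors reduce antibody binding to phosphorylated biotin-cJun, lowering AlphaScreen luminescence. Lysates from HepG2 cells pre-activated by IL-1beta plus TNF-alpha supplied JNK3; compounds were titrated.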
# [5] = target: 3',5'-cyclic-AMP phosphodiesterase 4B (Homo sapiens) (UniProt Q07343); assay: qHTS Assay for Inhibitors of PDE-IV (AID 607; active = well fitted activation curve with a large enough effect in the main read-out, with a control signal flat, not every such curve was filed as active; note: potency is the fitted concentration of half-maximal effect)
# Procedure, shortened: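 Live HEK293 cells with a modified cyclic nucleotide-gated (CNG) channel report intracellular cAMP via membrane-potential dye fluorescence (ex 535/em 590 nm). Endogenous PDE-IV was targeted. Compounds were tested at up to 22.9 uM final; RO 20-1724 100 uM served as control.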
# [6] = target: Cytochrome P450 2C9 (Homo sapiens) (UniProt P11712); assay: qHTS Assay for Inhibitors and Substrates of Cytochrome P450 2C9 (AID 883); note: nearly all actives have a fitted effect of over 60% in size; note: potency is the fitted concentration of half-maximal effect
# Procedure, shortened: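 A luminogenic readout tracked human CYP2C9 (10nM) converting deoxyluciferin (100uM, at KM) in 25mM KPO4 during 60 min at 37C with regenerated NADPH. Values normalized to 57uM sulphaphenazole as complete inhibition.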
# [7] = target: Cytochrome P450 2C19 (Homo sapiens) (UniProt P33261); assay: qHTS Assay for Inhibitors and Substrates of Cytochrome P450 2C19 (AID 899); note: nearly all actives have a fitted effect of over 60% in size; note: potency is the fitted concentration of half-maximal effect
# Procedure, shortened: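 NADPH-dependent conversion of Luciferin-H EGE (10uM, at KM) by 5nM enzyme in 50mM KPO4, 60 min at 37C following 10 min compound preincubation. Stopped with luciferin detection buffer; luminescence read after 20 min.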
# [8] = target: Cytochrome P450 2D6 (Homo sapiens) (UniProt P10635); assay: qHTS Assay for Inhibitors and Substrates of Cytochrome P450 2D6 (AID 891);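 note: luciferin methyl ether substrate demethylated by CYP2D6 with NADPH regeneration; % is set by controls: 0 for no effect and ±100 for the full control effect; nearly all actives have a fitted effect of over 60% in size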
# Procedure, shortened: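 Human CYP2D6 (5 nM) with 30 uM Luciferin-ME EGE (at Km) in 100 mM KPO4, compound preincubated 10 min, then NADPH regeneration system for 60 min at room temperature. Luciferin read by luminescence; normalized to 1.43 uM quinidine.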
# [9] = target: DNA dC->dU-editing enzyme APOBEC-3G (Homo sapiens) (UniProt Q9HC16); assay: qHTS for inhibitors of Vif-A3G interactions: Validation (AID 588379); note: 0% is about no effect
# Procedure, shortened: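 HeLa cells stably expressing Vif and A3G-eYFP, 700 cells/well, incubated overnight at 37 deg C, then exposed to compound overnight at 37 deg C. Inhibition of Vif-mediated degradation read as increased yellow fluorescence (Ex 488/Em 500-530) by laser-scanning cytometry.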
# [10] = target: Androgen receptor (Homo sapiens) (UniProt P10275); assay: qHTS assay for small molecule agonists of androgen receptor signaling (AID 588515; active = well fitted curve in the direction sought with a large enough effect in the signal ratio, with a control signal flat; the % refers to the signal ratio; note: % is set by controls: 0 for no effect and ±100 for the full control effect); details: AR-UAS-bla HEK293, beta-lactamase ratio, agonist 16 h; stronger effect = higher value
# Procedure, shortened: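 EC50 and efficacy came from Hill fits of titrations (up to 92 uM) normalized to 30 nM R1881 as 100% and DMSO as 0%. Compound exposure was 16 h at 37 C on AR-UAS-bla HEK293 cells, with a 405/460/530 nm CCF4 fluorescence read.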
# [11] = target: Androgen receptor (Homo sapiens) (UniProt P10275); assay: qHTS assay for small molecule antagonists of androgen receptor signaling (AID 588516; active = well fitted curve in the direction sought with a large enough effect in the signal ratio, with a control signal flat, not every such curve was filed as active; the % refers to the signal ratio; note: % is set by controls: 0 for no effect and ±100 for the full control effect)
# Procedure, shortened: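 Compounds tested in titration against 10 nM R1881 in AR-responsive bla reporter HEK 293 cells; CCF4 fluorescence (460/530 nm) after 16 h exposure gave IC50 and efficacy.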
# [12] = target: Bile acid receptor (Homo sapiens) (UniProt Q96RI1); assay: qHTS assay for small molecule antagonists of farnesoid X receptor signaling (AID 588526; calls by dose curve; note: % is set by controls: 0 for no effect and ±100 for the full control effect)
# Procedure, shortened: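 Concentration-response titrations were fitted to the Hill equation for half-maximal inhibition and maximal response, with data normalised to 50 uM chenodeoxycholic acid and DMSO control wells. Cells: FXR-UAS-bla HEK293T, dialyzed FBS.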
# [13] = target: Glucocorticoid receptor (Homo sapiens) (UniProt P04150); assay: qHTS assay for small molecule agonists of glucocorticoid receptor signaling (AID 588532; active = well fitted curve in the direction sought with a large enough effect in the signal ratio, with a control signal flat; the % refers to the signal ratio;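 note: 100% = dexamethasone at 0.1 µM and 0% = DMSO only wells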); details: HeLa MMTV-bla, beta-lactamase ratio, agonist, 18 h; stronger effect = higher value; percent of dexamethasone control, DMSO zero
# Procedure, shortened: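 Titration series, up to 92 uM, applied to GRE-bla HeLa cells for 18 h at 37 C. Detection by CCF4 FRET substrate after 2 h at RT.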
# [14] = target: Peroxisome proliferator-activated receptor gamma (Homo sapiens) (UniProt P37231); assay: qHTS assay for small molecule antagonists of peroxisome proliferator-activated receptor gamma signaling (AID 588537; active = well fitted inhibition curve with a large enough effect in the signal ratio, with a control signal flat, not every such curve was filed as active; the % refers to the signal ratio;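 note: reporter cells co-stimulated with 50 nM rosiglitazone agonist during compound treatment; % of control where 0% means no effect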)
# Procedure, shortened: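 We seeded GeneBLAzer HEK293 reporter cells at 3000 per well, allowed 6-6.5 h attachment at 37 C, then co-treated with test compound titrations and 50 nM rosiglitazone overnight (16 h). Inhibition was quantified from 460/530 nm emission ratios.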
# [15] = target: Vitamin D3 receptor (Homo sapiens) (UniProt P11473); assay: qHTS assay for small molecule agonists of vitamin D receptor signaling (AID 588543; calls by dose curve;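 note: 0% = DMSO basal and 100% = reference agonist control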)
# Procedure, shortened: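 Measured: β-lactamase reporter activity (CCF4, 405 nm excitation, 460/530 nm emission) in HEK293T VDR-UAS-bla cells after 16 h compound exposure at 37 °C. Normalization against 50 nM 1α,25-dihydroxyvitamin D3 and DMSO; Hill-fit EC50.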
# [16] = target: Thyroid hormone receptor beta (Homo sapiens) (UniProt P10828); assay: qHTS assay for small molecule agonists of thyroid hormone receptor beta signaling (AID 588545; calls by dose curve;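 note: 0% = DMSO only and 100% = 10 nM T3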)
# Procedure, shortened: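 Compounds were tested as agonists in TR-UAS-bla-GripTite HEK 293 cells. After 18 hrs at 37 C, CCF4 substrate was added and fluorescence read after 2 hrs at room temperature.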
# [17] = qHTS assay for small molecule antagonists of retinoid X receptor alpha signaling (AID 588546; active = well fitted inhibition curve with a large enough effect in the signal ratio, with a control signal flat, not every such curve was filed as active; the % refers to the signal ratio); details: HEK293T RXRa-UAS-bla, beta-lactamase ratio, antagonist mode; measured here: W530 green channel, cytotoxicity proxy
# Procedure, shortened: (§1)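 Beta-lactamase reporter inhibition, read as CCF4 fluorescence ratio (ex 405, em 460/530 nm) after 2 h at RT. HEK293T UAS-bla cells, 2500/well, were stimulated with 9-cis-RA at 500 or 100 nM final alongside test compound for 18 h at 37 C.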
# [18] = target: Retinoic acid receptor RXR-alpha (Homo sapiens) (UniProt P19793); assay: as above; details: HEK293T RXRa-UAS-bla, beta-lactamase ratio, antagonist mode
# Procedure, shortened: as §1
# [19] = target: Thyroid hormone receptor beta (Homo sapiens) (UniProt P10828); assay: qHTS assay for small molecule antagonists of thyroid hormone receptor beta signaling (AID 588547; active = well fitted inhibition curve with a large enough effect in the signal ratio, with a control signal flat, not every such curve was filed as active; the % refers to the signal ratio); details: TR-UAS-bla HEK293, beta-lactamase ratio, antagonist mode, 18 h
# Procedure, shortened: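 TR-UAS-bla GripTite HEK293 cells in 2% charcoal/dextran FBS medium were preincubated 4 h at 37 C, given compound (0.59 nM to 92 uM) plus 0.4 nM T3 (final) for 18 h, then CCF4 for 2 h at RT; Hill fit gave IC50.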
# [20] = qHTS assay for small molecule agonists of the antioxidant response element (ARE) signaling pathway (AID 651741; active = well fitted activation curve with a large enough effect in the signal ratio; the % refers to the signal ratio; note: potency is the fitted concentration of half-maximal effect)
# Procedure, shortened: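 Compounds in DMSO are pinned onto HepG2 ARE-bla cells (2,000/well) that were preincubated 5 h; plates stay 16 h at 37 C, then beta-lactamase activity is detected with LiveBLAzer B/G substrate by fluorescence.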
# [21] = qHTS assay for small molecule activators of the nuclear factor-kappa B (NF-kB) signaling pathway (AID 651749; active = well fitted activation curve with a large enough effect in the signal ratio; the % refers to the signal ratio; note: series mostly up to about 77 µM; % of control where 0% means no effect); details: NF-kB-bla ME-180 cells, beta-lactamase FRET ratio, 16 h; stronger effect = higher value
# Procedure, shortened: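 Screening used 2,000 ME-180 reporter cells per well exposed to pinned compound (23 nL) or DMSO; after 16 hr at 37C, beta-lactamase expression under NF-kB control was assessed through FRET.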
# [22] = qHTS assay for environmental chemicals that activate the Aryl hydrocarbon Receptor (AhR) signaling pathway (AID 651777); details: 1A2-DRE human hepatoma cells, luciferase, 24 h; activation: stronger effect = higher value; note: % of control where 0% means no effect; nearly all actives have a fitted effect of over 15% in size
# Procedure, shortened: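 Following a 24 hr incubation with test chemicals at 37 C and 5% CO2, 1A2-DRE human hepatoma cells received One-Glo reagent; after 30 min at room temperature, luciferase output reflected CYP1A2 induction via AhR.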
# [23] = target: Peroxisome proliferator-activated receptor alpha (Homo sapiens) (UniProt Q07869); assay: qHTS assay for small molecule agonists of the peroxisome proliferator-activated receptor alpha (PPARalpha) signaling pathway (AID 651778); details: PathHunter PPARalpha complementation, chemiluminescence, 6 h; max response: stronger effect = higher value; note: % of control where 0% means no effect
# Procedure, shortened: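 Cells plated at 2,000/well and held overnight at 37 C, 5% CO2, then compound added by pin tool for 6 hr; after PathHunter detection reagent and 60 min at room temperature, chemiluminescence from enzyme complementation was read.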
# [24] = qHTS assay for small molecule agonists of the antioxidant response element (ARE) signaling pathway measured by Nrf2-dependant transcriptional activity (AID 720636; active = well fitted curve in the direction sought with a large enough effect in the repeat runs; an effect the other way counts as inactive or inconclusive;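 note: HepG2 cells with an ARE-driven luciferase reporter; % of control where 0% means no effect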)
# Procedure, shortened: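 ONE-Glo luminescence, read 30 min after reagent addition at room temperature, reflected ARE reporter activity in HepG2 cells that had been incubated with compound for 16 hr at 37 C in 1% dialyzed FBS.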
# [25] = qHTS assay for small molecule agonists of the antioxidant response element (ARE) signaling pathway measured by Nrf2-dependant transcriptional activity - cell viability counter screen (AID 720653; active = well fitted curve in the direction sought with a large enough effect in the repeat runs; an effect the other way counts as inactive or inconclusive; note: % is set by controls: 0 for no effect and ±100 for the full control effect); details: ARE-bla HepG2 viability, CellTiter-Glo ATP luminescence, 16 h; max response: stronger effect = lower value
# Procedure, shortened: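 ARE-bla HepG2 cells (2,000/well) rested 5 hrs at 37C/5% CO2, then exposed to compounds in DMSO for 16 hrs. Viability was read in the same wells as intracellular ATP by luminescence, 30 min at room temperature after reagent addition.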
# [26] = qHTS assay for cell viability of HEK293 cells (AID 743288); details: ATP luminescence (CellTiter-Glo), 18 h; max response: stronger effect = lower value; note: % is set by controls: 0 for no effect and ±100 for the full control effect; nearly all actives have a fitted effect of over 50% in size
# Procedure, shortened: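 Luminescent ATP quantitation served as the viability read-out. Cells (parental HEK293, 2,000/well) received compounds after at least 5 h at 37 C and were exposed for 18 h before a 30 min room-temperature reagent step.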
# [27] = qHTS assay for cell viability of the p53RE-bla HCT-116 cell line (AID 743292); note: % is set by controls: 0 for no effect and ±100 for the full control effect; nearly all actives have a fitted effect of over 55% in size
# Procedure, shortened: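 After plating at 4,000 cells per well and a 5 h rest at 37 C, HCT-116 cells carrying p53RE-bla received test chemicals in DMSO. Sixteen hours later at 37 C, CellTiter-Glo was added and luminescence recorded following 30 min at room temperature.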
# [28] = target: Nuclear receptor subfamily 1 group I member 2 (Rattus norvegicus) (UniProt Q9R1A7); assay: qHTS assay for small molecule activators of the rat pregnane X receptor (rPXR) signaling pathway (AID 651751; call rule not given here; note: 0% is about no effect); details: rPXR reporter cells, luciferase (One-Glo), 24 h
# [29] = qHTS assay for small molecule activators of the human pregnane X receptor (PXR) signaling pathway (AID 720659; call rule not given here; note: 0% is about no effect)
# Chain of Cytochrome P450 2C9 (Homo sapiens) (P11712 whole entry, looked up): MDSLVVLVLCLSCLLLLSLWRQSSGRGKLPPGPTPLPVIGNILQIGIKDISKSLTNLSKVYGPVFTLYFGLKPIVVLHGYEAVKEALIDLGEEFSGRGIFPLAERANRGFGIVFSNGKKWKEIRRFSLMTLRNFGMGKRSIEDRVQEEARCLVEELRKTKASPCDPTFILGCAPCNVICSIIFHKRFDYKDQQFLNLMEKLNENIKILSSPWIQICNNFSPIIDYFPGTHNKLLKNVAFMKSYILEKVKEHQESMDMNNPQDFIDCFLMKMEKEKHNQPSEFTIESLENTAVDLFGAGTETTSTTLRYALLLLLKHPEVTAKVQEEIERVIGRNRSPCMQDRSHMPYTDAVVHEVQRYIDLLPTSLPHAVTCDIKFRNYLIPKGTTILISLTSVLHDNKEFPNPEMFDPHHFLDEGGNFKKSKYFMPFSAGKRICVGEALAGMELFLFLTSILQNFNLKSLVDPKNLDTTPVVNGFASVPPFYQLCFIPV
# Chain of 3',5'-cyclic-AMP phosphodiesterase 4B (Homo sapiens) (Q07343 whole entry, looked up): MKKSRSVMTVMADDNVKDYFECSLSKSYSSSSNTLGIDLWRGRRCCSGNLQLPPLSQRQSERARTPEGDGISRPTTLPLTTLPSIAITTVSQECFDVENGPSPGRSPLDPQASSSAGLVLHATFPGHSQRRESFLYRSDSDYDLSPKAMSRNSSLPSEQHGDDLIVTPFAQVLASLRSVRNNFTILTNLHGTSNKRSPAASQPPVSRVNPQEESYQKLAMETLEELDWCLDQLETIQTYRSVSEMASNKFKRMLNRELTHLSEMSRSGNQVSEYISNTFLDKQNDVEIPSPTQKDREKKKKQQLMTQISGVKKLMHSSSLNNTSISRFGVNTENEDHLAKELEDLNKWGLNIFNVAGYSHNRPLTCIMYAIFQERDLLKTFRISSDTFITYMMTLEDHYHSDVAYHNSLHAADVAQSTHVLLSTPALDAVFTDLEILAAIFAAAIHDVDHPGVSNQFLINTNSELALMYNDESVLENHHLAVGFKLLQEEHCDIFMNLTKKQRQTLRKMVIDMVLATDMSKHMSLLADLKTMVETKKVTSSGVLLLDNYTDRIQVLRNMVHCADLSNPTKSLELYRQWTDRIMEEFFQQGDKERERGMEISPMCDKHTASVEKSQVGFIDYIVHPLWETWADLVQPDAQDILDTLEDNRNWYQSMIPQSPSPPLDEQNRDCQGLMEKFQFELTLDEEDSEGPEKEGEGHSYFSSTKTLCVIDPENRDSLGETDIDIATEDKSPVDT
# Chain of Cytochrome P450 1A2 (Homo sapiens) (P05177 whole entry, looked up): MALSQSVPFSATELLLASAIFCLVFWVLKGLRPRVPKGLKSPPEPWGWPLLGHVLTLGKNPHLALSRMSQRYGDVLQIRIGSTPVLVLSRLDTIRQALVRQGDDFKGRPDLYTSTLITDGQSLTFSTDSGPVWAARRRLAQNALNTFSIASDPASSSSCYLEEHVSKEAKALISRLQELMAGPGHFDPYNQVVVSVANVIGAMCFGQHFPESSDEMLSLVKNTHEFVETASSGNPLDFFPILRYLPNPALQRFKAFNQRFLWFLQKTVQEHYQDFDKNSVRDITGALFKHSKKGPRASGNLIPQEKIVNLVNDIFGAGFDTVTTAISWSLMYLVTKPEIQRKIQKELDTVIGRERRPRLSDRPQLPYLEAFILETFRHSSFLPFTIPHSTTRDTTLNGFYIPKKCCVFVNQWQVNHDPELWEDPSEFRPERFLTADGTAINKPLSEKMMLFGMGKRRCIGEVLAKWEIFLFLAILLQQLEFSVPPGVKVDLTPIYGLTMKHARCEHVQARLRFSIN
# Chain of Glucocorticoid receptor (Homo sapiens) (P04150 whole entry, looked up, the tested form may be a part): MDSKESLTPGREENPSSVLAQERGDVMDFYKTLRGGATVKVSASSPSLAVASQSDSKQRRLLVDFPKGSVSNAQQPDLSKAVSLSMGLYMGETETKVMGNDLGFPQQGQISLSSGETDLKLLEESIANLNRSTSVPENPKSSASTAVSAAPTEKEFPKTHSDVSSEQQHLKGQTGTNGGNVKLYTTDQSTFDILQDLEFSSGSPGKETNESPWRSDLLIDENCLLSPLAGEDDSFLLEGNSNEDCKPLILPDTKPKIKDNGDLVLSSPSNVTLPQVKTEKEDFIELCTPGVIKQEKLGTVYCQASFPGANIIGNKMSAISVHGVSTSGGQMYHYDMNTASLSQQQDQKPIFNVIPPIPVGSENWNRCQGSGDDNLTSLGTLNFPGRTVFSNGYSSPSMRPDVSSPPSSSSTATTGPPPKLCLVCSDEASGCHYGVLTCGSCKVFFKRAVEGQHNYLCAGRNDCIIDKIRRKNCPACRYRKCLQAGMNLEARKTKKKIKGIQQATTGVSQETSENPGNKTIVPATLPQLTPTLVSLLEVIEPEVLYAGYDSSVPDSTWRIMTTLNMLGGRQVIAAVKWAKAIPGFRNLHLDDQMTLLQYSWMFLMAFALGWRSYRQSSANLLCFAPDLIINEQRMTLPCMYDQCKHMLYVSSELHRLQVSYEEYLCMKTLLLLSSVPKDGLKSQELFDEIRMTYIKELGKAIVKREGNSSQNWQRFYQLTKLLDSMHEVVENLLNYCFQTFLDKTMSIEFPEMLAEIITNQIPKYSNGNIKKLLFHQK
# Chain of Cytochrome P450 2C19 (Homo sapiens) (P33261 whole entry, looked up): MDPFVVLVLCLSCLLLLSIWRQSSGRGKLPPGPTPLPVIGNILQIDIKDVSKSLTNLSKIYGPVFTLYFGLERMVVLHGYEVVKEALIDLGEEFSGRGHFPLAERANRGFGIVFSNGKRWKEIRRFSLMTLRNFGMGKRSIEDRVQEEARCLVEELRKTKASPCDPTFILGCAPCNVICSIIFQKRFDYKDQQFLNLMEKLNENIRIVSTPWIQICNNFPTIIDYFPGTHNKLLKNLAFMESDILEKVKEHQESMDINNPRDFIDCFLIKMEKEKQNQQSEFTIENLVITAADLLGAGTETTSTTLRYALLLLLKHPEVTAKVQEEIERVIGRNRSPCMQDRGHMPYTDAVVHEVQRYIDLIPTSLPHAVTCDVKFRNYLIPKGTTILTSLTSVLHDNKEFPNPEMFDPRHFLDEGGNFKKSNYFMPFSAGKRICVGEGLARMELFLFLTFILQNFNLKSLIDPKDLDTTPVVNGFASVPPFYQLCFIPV
# Chain of Thyroid hormone receptor beta (Homo sapiens) (P10828 whole entry, looked up): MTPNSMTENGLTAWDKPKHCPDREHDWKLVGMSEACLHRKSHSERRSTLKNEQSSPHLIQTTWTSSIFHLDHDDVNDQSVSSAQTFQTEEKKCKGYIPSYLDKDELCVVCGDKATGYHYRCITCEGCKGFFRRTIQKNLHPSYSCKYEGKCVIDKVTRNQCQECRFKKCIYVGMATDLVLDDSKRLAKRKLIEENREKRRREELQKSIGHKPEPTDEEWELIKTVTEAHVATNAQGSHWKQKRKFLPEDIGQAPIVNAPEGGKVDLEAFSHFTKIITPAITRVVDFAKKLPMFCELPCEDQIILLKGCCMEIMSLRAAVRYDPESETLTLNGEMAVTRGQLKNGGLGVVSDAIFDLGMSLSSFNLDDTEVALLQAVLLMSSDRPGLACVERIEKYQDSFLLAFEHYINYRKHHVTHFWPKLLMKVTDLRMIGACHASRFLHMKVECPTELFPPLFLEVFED
# Chain of Cytochrome P450 2D6 (Homo sapiens) (P10635 whole entry, looked up): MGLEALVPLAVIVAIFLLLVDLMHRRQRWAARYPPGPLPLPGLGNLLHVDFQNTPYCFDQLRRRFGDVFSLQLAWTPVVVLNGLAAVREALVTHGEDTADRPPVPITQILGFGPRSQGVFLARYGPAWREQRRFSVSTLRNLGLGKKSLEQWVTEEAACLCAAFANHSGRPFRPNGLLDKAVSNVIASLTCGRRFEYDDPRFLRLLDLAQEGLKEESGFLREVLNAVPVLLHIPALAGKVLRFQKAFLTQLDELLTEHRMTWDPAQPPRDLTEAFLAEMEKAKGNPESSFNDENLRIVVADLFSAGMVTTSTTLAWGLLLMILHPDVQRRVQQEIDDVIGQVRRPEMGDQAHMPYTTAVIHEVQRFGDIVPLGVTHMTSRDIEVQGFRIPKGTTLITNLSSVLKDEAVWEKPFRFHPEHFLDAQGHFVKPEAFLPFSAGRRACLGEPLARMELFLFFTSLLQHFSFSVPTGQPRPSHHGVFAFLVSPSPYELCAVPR
# Chain of Androgen receptor (Homo sapiens) (P10275 whole entry, looked up): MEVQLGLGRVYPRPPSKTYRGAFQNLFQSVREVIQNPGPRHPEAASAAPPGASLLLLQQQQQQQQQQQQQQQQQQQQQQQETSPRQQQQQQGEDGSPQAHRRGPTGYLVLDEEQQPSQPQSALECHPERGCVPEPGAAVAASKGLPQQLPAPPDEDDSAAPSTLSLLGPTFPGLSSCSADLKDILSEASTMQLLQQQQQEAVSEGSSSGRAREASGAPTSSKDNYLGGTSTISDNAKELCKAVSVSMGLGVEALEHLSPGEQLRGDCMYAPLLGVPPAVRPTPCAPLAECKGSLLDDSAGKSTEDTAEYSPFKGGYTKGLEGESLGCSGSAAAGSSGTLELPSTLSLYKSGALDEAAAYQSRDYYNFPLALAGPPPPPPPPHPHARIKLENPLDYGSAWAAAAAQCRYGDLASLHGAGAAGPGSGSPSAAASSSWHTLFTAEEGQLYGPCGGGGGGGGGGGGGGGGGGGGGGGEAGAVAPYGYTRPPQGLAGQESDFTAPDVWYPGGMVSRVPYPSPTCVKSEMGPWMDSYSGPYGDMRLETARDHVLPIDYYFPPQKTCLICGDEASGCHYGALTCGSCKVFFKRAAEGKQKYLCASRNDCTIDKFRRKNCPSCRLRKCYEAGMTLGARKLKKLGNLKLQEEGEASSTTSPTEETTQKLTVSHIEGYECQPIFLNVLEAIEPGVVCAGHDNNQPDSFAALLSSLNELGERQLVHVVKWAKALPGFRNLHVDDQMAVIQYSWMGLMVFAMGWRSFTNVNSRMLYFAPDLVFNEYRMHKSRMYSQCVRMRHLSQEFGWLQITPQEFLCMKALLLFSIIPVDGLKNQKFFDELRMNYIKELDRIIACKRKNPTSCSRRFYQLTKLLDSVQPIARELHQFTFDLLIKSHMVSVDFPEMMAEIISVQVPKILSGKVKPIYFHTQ
smiles,measurement,setting,value
COc1ccc(OC)c([C@H]2Nc3ccccc3NC3=C2C(=O)CC(C)(C)C3)c1Br,Potency,[1],20 µM (active)
same,Potency,[2],> 46 µM (inactive)
same,Potency,[3],> 46 µM (inactive)
same,Potency,[4],inactive
same,Potency,[5],inactive
same,Potency,[6],31.6 µM (active)
same,Potency,[7],3.16 µM (active)
COc1ccc(-c2coc3cc(O[C@@H]4O[C@@H](CO)[C@@H](O)[C@@H](O)[C@H]4O)cc(O)c3c2=O)cc1,Potency,[1],inactive
same,Potency,[2],> 46 µM (inactive)
same,Potency,[3],> 46 µM (inactive)
same,Potency,[4],inactive
same,Potency,[6],inactive
same,Potency,[8],inactive
same,Potency,[7],inactive
C=C1C(=O)O[C@H]2C[C@@]3(C)CCCC(=C)[C@@H]3C[C@H]12,Potency,[1],20 µM (active)
same,Potency,[2],> 46 µM (inactive)
same,Potency,[3],> 46 µM (inactive)
same,Potency,[4],inactive
same,Potency,[5],7.55 µM (active)
same,Potency,[7],2.51 µM (active)
C=C1CC[C@@H]2[C@](C)(CC[C@@H](O)[C@]2(C)CO)[C@@H]1C/C=C1/C(=O)OC[C@H]1O,Potency,[1],inactive
same,Potency,[2],> 46 µM (inactive)
same,Potency,[3],> 46 µM (inactive)
same,Potency,[4],inactive
same,Potency,[5],inactive
same,Potency,[6],inactive
same,Potency,[8],inactive
same,Potency,[7],inactive
CC1(C)CCC(C)(C)c2cc(C(=O)Nc3ccc(C(=O)O)cc3)ccc21,Potency,[1],31.6 µM (active)
same,Potency,[2],> 46 µM (inactive)
same,Potency,[3],> 46 µM (inactive)
same,Potency,[5],inactive
same,outcome,[9],inactive
same,activation,[10],-12.7% (inactive)
same,outcome,[11],inactive
same,Potency,[12],inactive
same,activation,[13],-10.3% (inactive)
same,Potency,[14],inactive
same,outcome,[15],inactive
same,outcome,[16],inactive
same,max response,[17],2.34%
same,max response,[18],-51.1% (inactive)
same,activity change % (negative = inhibition),[19],15.7% (inactive)
same,Potency,[20],61.1 µM (active)
same,activation,[21],1.76% (inactive)
same,activation,[22],-0.1% (inactive)
same,max response,[23],0.0193% (inactive)
same,Potency,[24],inactive
same,max response,[25],-7.97% (inactive)
same,max response,[26],1.87% (inactive)
same,Potency,[27],inactive
same,max response,[28],-9.44% (inactive)
same,outcome,[29],inactive
